In PubChem BioAssay:
A number with no mark means an inactive call. For part of these data: Measured potencies and affinities stand elsewhere. Calls of active or inactive are those of the source. Unless noted, the rule behind the calls is not given here.

Key:
[1] = antimalarial activity against Dd2 strain (AID 2302;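 active = growth inhibition above 50% at the single 2 µM test dose, taken to imply half-maximal potency below 2 µM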;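 note: 0% = DMSO untreated growth and 100% = chloroquine plus artemisinin killed control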); details: P. falciparum Dd2 in RBCs, LDH growth readout, 72 h; at 2 µM; active compounds read high
[2] = human hepatoma cell viability loss – ATP luminescence, cytotoxicity control for P. falciparum antimalarial project, primary screen (AID 2303;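 active = inhibition above 50%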;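 note: 0% = DMSO wells and 100% = digitonin-killed cells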); details: HepG2 viability, 24-48 h, at 10 µM, active compounds read high
[3] = target: L-lactate dehydrogenase (Plasmodium falciparum (isolate CDC / Honduras)) (UniProt Q27743); test: PfLDH activity inhibition – cell lysate, 3D7 strain, counter-screen for P. falciparum growth inhibition project (AID 2304);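 note: 0% = vehicle and 100% = reference inhibitor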; details: P. falciparum 3D7 crude extract, LDH APAD/NBT absorbance; at 2 µM; active compounds read high
Chain of L-lactate dehydrogenase (Plasmodium falciparum (isolate CDC / Honduras)) (Q27743 whole entry, looked up): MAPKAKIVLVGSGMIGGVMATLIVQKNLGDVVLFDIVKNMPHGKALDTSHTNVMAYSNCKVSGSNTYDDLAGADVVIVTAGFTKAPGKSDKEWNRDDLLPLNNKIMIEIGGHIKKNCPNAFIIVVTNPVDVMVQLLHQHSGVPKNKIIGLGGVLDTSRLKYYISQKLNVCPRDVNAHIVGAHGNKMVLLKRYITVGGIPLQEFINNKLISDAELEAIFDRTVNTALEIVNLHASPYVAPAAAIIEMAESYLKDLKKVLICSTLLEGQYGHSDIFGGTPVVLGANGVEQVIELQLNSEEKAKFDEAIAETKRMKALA

[4] = inhibition of 3D7 malaria parasite growth – strain 3D7 (AID 2306);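 note: 0% = DMSO wells and 100% = chloroquine plus artemisinin control wells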; details: P. falciparum 3D7 erythrocytic growth, LDH absorbance, 72 h; at 2 µM; active compounds read high
[5] = target: Calcium-dependent protein kinase 1 (Plasmodium falciparum (isolate 3D7)) (UniProt P62344); test: PfCDPK1 kinase inhibitors, biochemical, TCAMS library (AID 1159585; cut-off not given, nearly all actives have IC50 up to about 0.98 µM;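 note: inhibitors leave more ATP so luminescence rises with inhibition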); details: recombinant PfCDPK1, Kinase-Glo ATP depletion luminescence
Chain of Calcium-dependent protein kinase 1 (Plasmodium falciparum (isolate 3D7)) (P62344 whole entry, looked up): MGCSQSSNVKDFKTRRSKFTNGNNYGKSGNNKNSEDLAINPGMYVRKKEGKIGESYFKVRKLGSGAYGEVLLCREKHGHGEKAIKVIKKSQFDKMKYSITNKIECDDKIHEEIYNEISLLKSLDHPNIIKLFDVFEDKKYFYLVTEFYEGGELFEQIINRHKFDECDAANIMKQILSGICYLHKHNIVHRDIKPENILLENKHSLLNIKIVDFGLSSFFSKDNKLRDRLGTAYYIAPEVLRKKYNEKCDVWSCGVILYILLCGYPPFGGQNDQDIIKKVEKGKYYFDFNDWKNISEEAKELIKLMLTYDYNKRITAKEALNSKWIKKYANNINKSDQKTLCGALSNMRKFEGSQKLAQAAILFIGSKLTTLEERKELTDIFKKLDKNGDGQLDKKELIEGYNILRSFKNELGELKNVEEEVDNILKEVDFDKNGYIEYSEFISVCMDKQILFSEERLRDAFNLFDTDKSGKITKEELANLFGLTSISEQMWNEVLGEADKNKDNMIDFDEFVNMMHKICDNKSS

[6] = target: Plasmodium falciparum protein kinase 6 (PK6, PF3D7_1337100) (UniProt Q8IDW1); test: PfPK6 kinase inhibitors, biochemical, TCAMS library (AID 1159586); details: recombinant PfPK6, Kinase-Glo ATP depletion luminescence
Chain of Plasmodium falciparum protein kinase 6 (PK6, PF3D7_1337100) (Q8IDW1 1-305): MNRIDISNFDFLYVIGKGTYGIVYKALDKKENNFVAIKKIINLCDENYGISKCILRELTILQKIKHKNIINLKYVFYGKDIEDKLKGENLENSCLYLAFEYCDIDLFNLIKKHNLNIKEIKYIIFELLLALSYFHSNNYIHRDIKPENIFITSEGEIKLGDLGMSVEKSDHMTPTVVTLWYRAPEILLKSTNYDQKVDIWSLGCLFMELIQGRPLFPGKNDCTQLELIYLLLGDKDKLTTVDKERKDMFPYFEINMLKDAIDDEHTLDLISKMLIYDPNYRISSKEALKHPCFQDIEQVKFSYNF

[7] = target: Protein kinase 7 (PK7), Plasmodium falciparum 3D7 (PF3D7_0213400) (UniProt Q7YTF7); test: inhibition of Plasmodium PK7 catalytic activity – biochemical, TCAMS antimalarial set, Kinase-Glo luminescence (AID 1159587); details: recombinant PfPK7, Kinase-Glo ATP depletion luminescence
Chain of Protein kinase 7 (PK7), Plasmodium falciparum 3D7 (PF3D7_0213400) (Q7YTF7 1-343): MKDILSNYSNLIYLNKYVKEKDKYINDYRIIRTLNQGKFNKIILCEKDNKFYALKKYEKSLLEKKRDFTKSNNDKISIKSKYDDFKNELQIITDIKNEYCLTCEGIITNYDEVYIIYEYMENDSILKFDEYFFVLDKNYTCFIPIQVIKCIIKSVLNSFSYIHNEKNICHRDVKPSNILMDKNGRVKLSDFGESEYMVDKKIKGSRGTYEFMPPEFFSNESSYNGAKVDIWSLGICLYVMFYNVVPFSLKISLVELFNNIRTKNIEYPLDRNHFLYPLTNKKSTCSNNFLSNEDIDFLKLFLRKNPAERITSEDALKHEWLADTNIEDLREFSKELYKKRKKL

[8] = target: Calcium-dependent protein kinase 4 (Plasmodium falciparum (isolate 3D7)) (UniProt Q8IBS5); test: PfCDPK4 kinase inhibitors, biochemical, TCAMS library (AID 1159588; cut-off not given, nearly all actives have IC50 up to about 0.91 µM); details: recombinant PfCDPK4, Kinase-Glo ATP depletion luminescence
Chain of Calcium-dependent protein kinase 4 (Plasmodium falciparum (isolate 3D7)) (Q8IBS5 whole entry, looked up): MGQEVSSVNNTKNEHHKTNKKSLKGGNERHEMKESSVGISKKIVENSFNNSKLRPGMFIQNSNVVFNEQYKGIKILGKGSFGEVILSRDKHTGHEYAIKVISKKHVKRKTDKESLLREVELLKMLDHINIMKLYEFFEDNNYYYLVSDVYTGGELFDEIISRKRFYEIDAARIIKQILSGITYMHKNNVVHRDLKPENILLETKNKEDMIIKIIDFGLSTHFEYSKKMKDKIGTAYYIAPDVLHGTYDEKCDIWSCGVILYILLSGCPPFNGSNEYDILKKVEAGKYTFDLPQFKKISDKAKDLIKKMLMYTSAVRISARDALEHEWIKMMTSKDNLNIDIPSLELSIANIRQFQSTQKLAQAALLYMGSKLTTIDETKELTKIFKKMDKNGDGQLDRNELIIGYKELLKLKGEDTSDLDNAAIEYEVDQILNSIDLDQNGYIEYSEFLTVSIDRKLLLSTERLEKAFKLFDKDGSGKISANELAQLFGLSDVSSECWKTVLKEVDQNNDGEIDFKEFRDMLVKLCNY

Structure (SMILES) | growth inhibition [1] | inhibition [2] | inhibition [3] | growth inhibition [4] | outcome [5] | outcome [6] | outcome [7] | outcome [8]
N#Cc1cncc(-c2nc3c(N4CCC(N5CCCC5)CC4)cccc3n2CCNCc2ccccc2)c1 | 58% (active) | 3% | -2% | 100% (active) | inactive | inactive | inactive | inactive
COc1ccc(C2CC(c3cccs3)=NN2C(=O)CNc2cccc(C#N)c2)cc1OC (configuration not stated) | 35% | 8% | -4% | 87% (active) | inactive | inactive | inactive | inactive
CN1CCC(NCc2cccc(-c3ccc(S(=O)(=O)NCCN4CCCC4)c(F)c3)c2)CC1 | -4% | 14% | 2% | 91% (active) | inactive | inactive | inactive | inactive
O=C(C(=O)c1ccc(Nc2ccnc3cc(-c4ccccn4)ccc23)cc1)c1ccccc1 | 34% | 22% | -4% | 93% (active) | inactive | inactive | inactive | inactive
COc1cc2nc(N3CCC(CNC(=O)c4ccc(-c5ccc(C#N)cc5)cc4)CC3)nc(N)c2cc1OC | 99% (active) | 21% | -4% | 100% (active) | inactive | inactive | inactive | inactive
Nc1nc(N)c2c(ccc3c2ccn3Cc2ccc(Cl)cc2)n1 | 99% (active) | 100% (active) | 0% | 100% (active) | inactive | inactive | inactive | inactive
CCN(CC)CCN(Cc1ccc(-c2ccc(C(F)(F)F)cc2)cc1)C(=O)Cn1c(CCc2cc(F)c(F)cc2F)nc(=O)c2ccccc21 | 50% (active) | 39% | -4% | 99% (active) | inactive | inactive | inactive | inactive
N#Cc1ccc(NC(=NCCc2c[nH]c3ccccc23)Nc2ccc(-c3ccccc3)cc2)c(O)c1 | 75% (active) | 6% | 6% | 96% (active) | inactive | inactive | inactive | inactive
Cn1nccc1C(=O)NCCNCc1ccc(-c2cccc(-c3nc4ccc(C(F)(F)F)cc4[nH]3)c2)cc1 | 99% (active) | 51% (active) | -8% | 101% (active) | inactive | inactive | inactive | inactive
Cc1nc(-c2ccc(C(F)(F)F)cn2)sc1C(=O)N1CCc2cc3nccc(N4CCN5CCC[C@H]5C4)c3cc21 | 72% (active) | 5% | 0% | 100% (active) | inactive | inactive | inactive | inactive
CCN(CC)CCn1c(=N)n(CC(=O)c2ccc(-c3ccccc3)cc2)c2ccccc21 | 38% | 32% | 0% | 83% (active) | inactive | inactive | inactive | inactive
O=C(Nc1ccc(-c2cccc(-c3nc4ccc(C(F)(F)F)cc4[nH]3)c2)cc1)c1ccoc1 | 13% | 52% (active) | -9% | 96% (active) | inactive | inactive | inactive | inactive
O=C(/C=C/c1ccc(Cl)c(Cl)c1)NCCCCCN1CCN(C(=O)Nc2ccc(Cl)c(C(F)(F)F)c2)CC1 | -3% | 22% | 3% | 100% (active) | inactive | inactive | inactive | inactive
CCOC(=O)C1=C(C)NC(C)=C(C(=O)OCC)C1(C(=O)OCc1ccccc1)c1cccc(C(F)(F)F)c1 | 60% (active) | -17% | 5% | 88% (active) | inactive | inactive | inactive | inactive
Cc1[nH]c(C)c(-c2ccc(Cl)cc2Cl)c(=O)c1Br | 57% (active) | 3% | -4% | 87% (active) | inactive | inactive | inactive | inactive
CS(=O)(=O)c1ccc(CCNCc2ccc(-c3ccc(CN(C(=O)C4CC(=O)c5ccccc54)C4Cc5ccccc5C4)cc3)nc2)cc1 (configuration not stated) | 21% | 5% | -7% | 90% (active) | inactive | inactive | inactive | inactive
COc1ccc2nccc([C@@H](O)CN3CCC(NCC4COc5ccccc5O4)CC3)c2c1 (some centres not stated) | 94% (active) | 17% | 4% | 98% (active) | inactive | inactive | inactive | inactive
O=C(NC1CCCCN(Cc2ccccc2O)C1)c1ccc(Cl)c(Cl)c1 (configuration not stated) | 96% (active) | -7% | -1% | 96% (active) | inactive | inactive | inactive | inactive
CC(C)CNCc1ccc(-c2cccc(CN(C(=O)NCCc3ccccc3)C3CCN(Cc4ccccc4)CC3)c2)cc1 | 94% (active) | 91% (active) | -1% | 100% (active) | inactive | inactive | inactive | inactive
COc1ccc(-c2ccc(NC(=O)c3cccc(C#N)c3)cc2)cc1CN1CCN(C)CC1 | 59% (active) | 26% | 8% | 100% (active) | inactive | inactive | inactive | inactive

Structure (SMILES) | growth inhibition [1] | inhibition [2] | inhibition [3] | growth inhibition [4] | outcome [5] | outcome [6] | outcome [7] | outcome [8]
O=C(NCCCCN1CCN(c2cccc(Cl)c2Cl)CC1)c1ccc2c(c1)CCN(C1CCC1)CC2 | 31% | 97% (active) | 3% | 95% (active) | inactive | inactive | inactive | inactive
CN1CCN(c2ccc(Cl)cc2NC(=O)C2COc3ccccc3O2)CC1 (configuration not stated) | 44% | 2% | 2% | 99% (active) | inactive | inactive | inactive | inactive
C=CCOc1cccc2c1CCN(CCN1CCC(NC(=O)c3ccc(-c4ccc(Cl)cc4)cc3)CC1)C2 | 22% | 35% | -2% | 93% (active) | inactive | inactive | inactive | inactive
CCCCC(N)COc1cccc2c(-c3ccncc3)c(-c3cccc(NC(=O)Nc4ccccc4)c3)nn12 (configuration not stated) | 82% (active) | 13% | 0% | 102% (active) | inactive | inactive | inactive | inactive
Cc1cccc2[nH]c(-c3ccc(-c4ccc(CN5CCCC(N)C5)cc4)cc3)nc12 (configuration not stated) | 101% (active) | 33% | -3% | 99% (active) | inactive | inactive | inactive | inactive
O=C(CSc1nccn1C1CCCCC1)Nc1cc(C(F)(F)F)ccc1Cl | 95% (active) | 2% | -1% | 96% (active) | inactive | inactive | inactive | inactive
CC(C)CC(C)NC(=O)C1Cc2c([nH]c3ccc(F)cc23)C2(CCN(Cc3ccccc3)CC2)N1 (configuration not stated) | 49% | 18% | 7% | 97% (active) | inactive | inactive | inactive | inactive
O=S(=O)(NCCN1CCCC1)c1ccc(-c2cccc(CNCc3ccsc3)c2)s1 | 43% | 42% | 0% | 90% (active) | inactive | inactive | inactive | inactive
COc1ccc2nccc([C@@H](O)CN3CCC(NCc4nc5c([N+](=O)[O-])cccc5[nH]4)CC3)c2c1 | 84% (active) | 13% | -2% | 101% (active) | inactive | inactive | inactive | inactive
CCN(CC)S(=O)(=O)c1cc(-c2ccc(=O)n(CC(=O)c3ccc(C)cc3)n2)ccc1C | 66% (active) | 6% | -3% | 86% (active) | inactive | inactive | inactive | inactive
COc1ccc(CC(=O)NC(CCN2CCC3(CC2)CN(S(C)(=O)=O)c2ccccc23)c2ccc(Cl)c(Cl)c2)cc1OC (configuration not stated) | 77% (active) | 10% | 7% | 92% (active) | inactive | inactive | inactive | inactive
O=C(Nc1ccc2c(c1)CCN2C1CCN(Cc2ccc(C(F)(F)F)cc2F)C1)c1ccco1 (configuration not stated) | 94% (active) | 9% | 1% | 91% (active) | inactive | inactive | inactive | inactive
CCCCCCCN1CCC(CCNc2ccnc3ccc(OC)cc23)CC1 | 86% (active) | 5% | -2% | 84% (active) | inactive | inactive | inactive | inactive
O=C(NCc1ccc(Cl)cc1)c1ccc(CN2CCCN(Cc3cccc(O)c3)CC2)cc1 | 12% | 25% | -5% | 82% (active) | inactive | inactive | inactive | inactive
O=C(NCCc1ccc(Cl)c(Cl)c1)[C@@H]1CCCN1C(=O)c1ccc(O)c(-c2cccc(C(F)(F)F)c2)c1 | 82% (active) | 0% | -7% | 97% (active) | inactive | inactive | inactive | inactive
COc1ccc(CNc2ncnc3c2[nH]c2ccc(F)cc23)cc1 | 71% (active) | 38% | -3% | 93% (active) | inactive | inactive | inactive | inactive
Cc1ccc2nc(-c3ccccc3)cc(NN=Cc3cccnc3)c2c1 | 39% | 12% | 1% | 99% (active) | inactive | inactive | inactive | inactive
O=C(Nc1ccc(C(F)(F)F)cc1)c1cccc(S(=O)(=O)NC2CCN(Cc3ccccc3)C2)c1 (configuration not stated) | -2% | 39% | -5% | 88% (active) | inactive | inactive | inactive | inactive
COc1cc(C(F)(F)F)cc2[nH]c(CNCCCNc3nc4ccccc4[nH]3)cc12 | 2% | 59% (active) | 2% | 102% (active) | inactive | inactive | inactive | inactive
